Reference: PubChem BioAssay (EPA / NIEHS)
Where “and” joins values, the source holds several entries; their conditions need not be identical. Equal entries are not always repeated. Some structures have more than one record in an assay (separate samples or runs), and their calls can disagree. Calls of active or inactive are those of the source. The calls were made as follows: active = hit-call score of the fitted dose curve at least 0.9, where 1 is the maximum; inactive = score below 0.9.

Columns and labels:
[1] = ATG_DR4_LXR_CIS: Attagene CIS-FACTORIAL HepG2 Assay for human Liver X Receptor (LXR), DR4 submotif (AID 2282929); conditions: HepG2 Attagene DR4 cis-reporter, mRNA transcription; AC50: actives raise or lower the signal unless noted; outcome: actives raise or lower the signal unless noted
Procedure, shortened: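 HepG2 cells transiently transfected with cis-promoter-driven multiplexed reporter units (DR4 element) were dosed for 24 h. Reporter mRNA was quantified by RT-PCR, fluorescent primer extension, HpaI digestion and capillary electrophoresis; bidirectional fitting versus DMSO baseline.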

[2] = target: Aryl hydrocarbon receptor (Homo sapiens) (UniProt P35869); test: ATG_Ahr_CIS: Attagene CIS-FACTORIAL HepG2 Assay for human Aryl Hydrocarbon Receptor (Ahr) (AID 2282930); conditions: HepG2 AhR cis-factorial reporter transcription; actives raise or lower the signal
Procedure, shortened: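 Values derive from bidirectional fitting against DMSO negative control. Underlying signal: cis-element reporter mRNA in transiently transfected HepG2, harvested 24 h post-dose and measured by RT-PCR plus capillary electrophoresis.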

[3] = ATG_AP_1_CIS: Attagene CIS-FACTORIAL HepG2 Assay for human Activator Protein 1 (AP-1) (AID 2282931); conditions: HepG2 Attagene cis-factorial AP-1 reporter mRNA; actives raise or lower the signal
Procedure, shortened: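 HepG2 cells transiently transfected with cis-element-driven multiplex reporter units; 24 h compound exposure. Reporter mRNA quantified by RT-PCR, FAM-labelled fragments resolved by capillary electrophoresis; bidirectional fit versus DMSO baseline.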

[4] = ATG_AP_2_CIS: Attagene CIS-FACTORIAL HepG2 Assay for human Activator Protein 2 (AP-2) (AID 2282932); conditions: HepG2 AP-2 cis-reporter, Attagene transcription factor profiling; AC50: actives raise or lower the signal unless noted; outcome: actives raise or lower the signal unless noted
Procedure, shortened: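 HepG2 cells were transiently transfected with multiple cis-promoter reporter transcription units and dosed for 24 h. Reporter mRNA was measured by RT-PCR with capillary electrophoresis fluorescence; bidirectional fits relative to DMSO baseline.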

[5] = ATG_BRE_CIS: Attagene CIS-FACTORIAL HepG2 Assay for human Bone Morphogenetic Protein (BMP) Response Element (BRE) (AID 2282933); conditions: HepG2 BMP response element reporter, Attagene transcription factor profiling; actives raise or lower the signal
Procedure, shortened: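 Read-out: reporter mRNA induction quantified by RT-PCR and capillary electrophoresis after 24 h chemical exposure of transfected HepG2 cells. Endogenous factor activity on the BMP response element; gain or loss fitted against DMSO baseline.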

[6] = target: Retinoic acid receptor alpha (Homo sapiens) (UniProt P10276); test: ATG_DR5_RAR_CIS: Attagene CIS-FACTORIAL HepG2 Assay for human Retinoic Acid Receptor Alpha (RARE), DR5 submotif (AID 2282934); conditions: HepG2 Attagene cis-factorial RARE DR5 reporter, mRNA; actives raise or lower the signal
Procedure, shortened: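 Endpoint fitted in both directions relative to DMSO as negative control. It reflects DR5 cis-element reporter mRNA induction in transiently transfected HepG2 cells, measured 24 h after dosing through RT-PCR and fluorescent capillary electrophoresis.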

[7] = target: Transcription factor E2F1 (Homo sapiens) (UniProt Q01094); test: ATG_E2F_CIS: Attagene CIS-FACTORIAL HepG2 Assay for human E2F Transcription Factor 1 (AID 2282935); conditions: HepG2 Attagene cis-reporter, E2F reporter RNA transcripts; actives raise or lower the signal
Procedure, shortened: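 HepG2 cells transiently transfected with multiplexed cis-element reporter units, dosed for 24 h. Reporter mRNA measured by RT-PCR, 6-FAM primer-extension labeling, HpaI digestion and capillary electrophoresis; bidirectional fit versus DMSO baseline.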

[8] = ATG_E_Box_CIS: Attagene CIS-FACTORIAL HepG2 Assay for human Enhancer Box (E-box) (AID 2282936); conditions: HepG2 E-box cis-reporter transcription, actives raise or lower the signal
Procedure, shortened: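 HepG2 cells transiently transfected with multiplexed cis-element reporter units sensing endogenous transcription factor activity; 24 h compound exposure. Reporter mRNA measured by RT-PCR, 6-FAM primer extension, HpaI digestion and capillary electrophoresis; bidirectional fit versus DMSO.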

[9] = ATG_M_61_CIS: Attagene CIS-FACTORIAL HepG2 Assay for M61 Transcription Factor (Internal Marker) (AID 2282937); conditions: HepG2 Attagene CIS-FACTORIAL M61 internal marker reporter; actives raise or lower the signal
Procedure, shortened: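 HepG2 cells transiently transfected with cis-element-driven multiple reporter transcription units, dosed for 24 h. Reporter mRNA measured by RT-PCR, 6-FAM primer-extension labelling, HpaI digestion and capillary electrophoresis; bidirectional fit versus DMSO baseline.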

[10] = ATG_M_19_CIS: Attagene CIS-FACTORIAL HepG2 Assay for M19 Transcription Factor (Internal Marker) (AID 2282939); conditions: HepG2 Attagene CIS-FACTORIAL M19 internal marker reporter; actives raise or lower the signal
Procedure, shortened: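 Readout: fluorescent reporter-transcript fragments by capillary electrophoresis after RT-PCR. Human HepG2 liver cells carried transfected MRTU constructs reporting endogenous transcription-factor activity; exposure 24 h. Gain or loss of signal fitted relative to DMSO.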

[11] = ATG_ERE_CIS: Attagene CIS-FACTORIAL HepG2 Assay for Estrogen Response Element (ERE) (AID 2282940); conditions: HepG2 ERE cis-reporter, Attagene RNA transcript; actives raise or lower the signal
Procedure, shortened: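 Readout: reporter mRNA induction by RT-PCR, FAM-labelled primer extension, HpaI digestion and capillary electrophoresis, 24 h after dosing transfected HepG2 cells. Endogenous transcription factors act on cis-element-regulated reporters. Gain or loss fitted against DMSO.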

[12] = target: Hepatocyte nuclear factor 3-beta (Homo sapiens) (UniProt Q9Y261); test: ATG_FoxA2_CIS: Attagene CIS-FACTORIAL HepG2 Assay for human Forkhead box A2 (FOXA2) (AID 2282942); conditions: HepG2 cis-reporter transcription factor activity, 24 h; actives raise or lower the signal
Procedure, shortened: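 HepG2 cells transiently transfected with multiple cis-regulated reporter transcription units, dosed for 24 h. Reporter mRNA measured by RT-PCR, 6-FAM labelling, HpaI digestion and capillary electrophoresis; bidirectional fitting against DMSO baseline.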

[13] = ATG_FoxO_CIS: Attagene CIS-FACTORIAL HepG2 Assay for human Forkhead box O (FoxO) (AID 2282943); conditions: HepG2 Attagene cis-reporter, FoxO element, mRNA; actives raise or lower the signal
Procedure, shortened: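 Values reflect reporter mRNA induction or loss in HepG2 cells 24 h post-dosing, fitted bidirectionally with DMSO as negative control and baseline. Detection used RT-PCR and fluorescence capillary electrophoresis.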

[14] = ATG_GATA_CIS: Attagene CIS-FACTORIAL HepG2 Assay for human GATA Binding Protein (AID 2282944); conditions: HepG2 GATA cis-element reporter, Attagene multiplex mRNA; actives raise or lower the signal
Procedure, shortened: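 Read-out: fluorescent reporter mRNA fragments resolved by capillary electrophoresis after RT-PCR. Human liver HepG2 cells carried transiently transfected cis-regulated reporter constructs; chemicals incubated 24 h; gain or loss of signal fitted relative to DMSO.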

[15] = ATG_GLI_CIS: Attagene CIS-FACTORIAL HepG2 Assay for human Zinc Finger Protein GLI1 (AID 2282945); conditions: HepG2, Attagene cis-factorial reporter mRNA, GLI element; actives raise or lower the signal
Procedure, shortened: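 HepG2 cells transiently transfected with cis-promoter multiplexed reporter units report endogenous transcription factor activity. After 24 h chemical exposure, reporter mRNA was quantified by RT-PCR, 6-FAM labelling, HpaI digestion and capillary electrophoresis, with bidirectional fitting against DMSO.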

[16] = target: Bile acid receptor (Homo sapiens) (UniProt Q96RI1); test: ATG_IR1_CIS: Attagene CIS-FACTORIAL HepG2 Assay for human Nuclear Receptor Subfamily 1 Group H Member 4 (NR1H4), IR1 submotif (AID 2282946); conditions: IR1 reporter transcription, actives raise or lower the signal
Procedure, shortened: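 Transient MRTU transfection, HepG2; 24 h dosing; RNA → RT-PCR → 6-FAM primer extension → HpaI digest → capillary electrophoresis fluorescence. Gain/loss of signal fitted relative to DMSO.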

[17] = ATG_GRE_CIS: Attagene CIS-FACTORIAL HepG2 Assay for human Glucocorticoid Response Elements (GRE) (AID 2282947); conditions: HepG2 GRE cis-reporter, Attagene multiplex mRNA; AC50: actives raise or lower the signal unless noted; outcome: actives raise or lower the signal unless noted
Procedure, shortened: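 HepG2 cells transiently transfected with multiple cis-promoter reporter units measure endogenous TF activity; 24 h compound exposure. Reporter mRNA quantified by RT-PCR, FAM labelling, HpaI digestion and capillary electrophoresis; bidirectional fit vs DMSO baseline.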

[18] = ATG_ISRE_CIS: Attagene CIS-FACTORIAL HepG2 Assay for human Interferon Regulatory Factor 1 (IRF1) binding to an Interferon-Stimulated Response Element (ISRE) (AID 2282948); conditions: HepG2 ISRE cis-reporter (Attagene), mRNA transcription readout; actives raise or lower the signal
Procedure, shortened: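 HepG2 cells transiently transfected with multiplexed cis-promoter reporter units; after 24 h compound exposure, reporter mRNA quantified by RT-PCR, FAM labelling, HpaI digestion and capillary electrophoresis. Bidirectional fit versus DMSO baseline.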

[19] = ATG_EGR_CIS: Attagene CIS-FACTORIAL HepG2 Assay for human Early Growth Response 1 (EGR1) (AID 2282938); conditions: HepG2 Attagene CIS-FACTORIAL EGR reporter mRNA; actives raise or lower the signal
Procedure, shortened: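 HepG2 cells transiently transfected with cis-promoter-driven multiplexed reporter transcription units; reporter mRNA measured 24 h after compound dosing by RT-PCR, 6-FAM primer extension, HpaI digestion and capillary electrophoresis. Bidirectional fit versus DMSO baseline.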

[20] = ATG_Ets_CIS: Attagene CIS-FACTORIAL HepG2 Assay for human Erythroblast Transformation Specific (ETS) (AID 2282941); conditions: HepG2 ETS cis-reporter transcription; AC50: actives raise or lower the signal unless noted; outcome: actives raise or lower the signal unless noted
Procedure, shortened: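 HepG2 cells transiently transfected with cis-promoter reporter transcription units were dosed for 24 h; reporter mRNA was measured by RT-PCR, 6-FAM primer extension, HpaI digestion and capillary electrophoresis, with bidirectional fitting against DMSO baseline.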

Measured: AC50

Transcription factor E2F1 (Homo sapiens), sequence (Q01094 whole entry, looked up): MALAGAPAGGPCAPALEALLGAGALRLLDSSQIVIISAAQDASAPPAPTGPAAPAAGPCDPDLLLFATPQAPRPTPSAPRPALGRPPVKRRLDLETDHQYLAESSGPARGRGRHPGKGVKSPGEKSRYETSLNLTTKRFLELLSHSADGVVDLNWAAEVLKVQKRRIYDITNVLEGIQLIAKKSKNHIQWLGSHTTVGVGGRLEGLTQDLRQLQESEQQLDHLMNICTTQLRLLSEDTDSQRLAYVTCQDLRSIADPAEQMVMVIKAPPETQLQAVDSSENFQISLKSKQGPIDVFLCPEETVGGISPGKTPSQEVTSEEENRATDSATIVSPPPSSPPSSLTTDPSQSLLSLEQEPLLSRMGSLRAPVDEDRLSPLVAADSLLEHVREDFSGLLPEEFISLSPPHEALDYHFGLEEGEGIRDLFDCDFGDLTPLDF
Bile acid receptor (Homo sapiens), sequence (Q96RI1 whole entry, looked up): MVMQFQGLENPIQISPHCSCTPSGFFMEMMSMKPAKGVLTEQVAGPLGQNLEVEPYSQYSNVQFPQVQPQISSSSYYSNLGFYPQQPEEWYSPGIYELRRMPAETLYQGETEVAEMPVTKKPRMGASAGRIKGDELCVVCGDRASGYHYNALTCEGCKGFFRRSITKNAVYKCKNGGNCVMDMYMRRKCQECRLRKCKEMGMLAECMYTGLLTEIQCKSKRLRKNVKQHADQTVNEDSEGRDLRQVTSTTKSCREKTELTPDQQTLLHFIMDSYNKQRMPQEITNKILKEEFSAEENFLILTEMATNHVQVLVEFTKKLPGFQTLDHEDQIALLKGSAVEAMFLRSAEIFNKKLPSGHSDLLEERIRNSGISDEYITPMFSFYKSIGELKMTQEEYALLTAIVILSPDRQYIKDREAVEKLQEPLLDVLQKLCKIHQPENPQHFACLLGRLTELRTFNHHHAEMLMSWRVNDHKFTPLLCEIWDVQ
Aryl hydrocarbon receptor (Homo sapiens), sequence (P35869 whole entry, looked up): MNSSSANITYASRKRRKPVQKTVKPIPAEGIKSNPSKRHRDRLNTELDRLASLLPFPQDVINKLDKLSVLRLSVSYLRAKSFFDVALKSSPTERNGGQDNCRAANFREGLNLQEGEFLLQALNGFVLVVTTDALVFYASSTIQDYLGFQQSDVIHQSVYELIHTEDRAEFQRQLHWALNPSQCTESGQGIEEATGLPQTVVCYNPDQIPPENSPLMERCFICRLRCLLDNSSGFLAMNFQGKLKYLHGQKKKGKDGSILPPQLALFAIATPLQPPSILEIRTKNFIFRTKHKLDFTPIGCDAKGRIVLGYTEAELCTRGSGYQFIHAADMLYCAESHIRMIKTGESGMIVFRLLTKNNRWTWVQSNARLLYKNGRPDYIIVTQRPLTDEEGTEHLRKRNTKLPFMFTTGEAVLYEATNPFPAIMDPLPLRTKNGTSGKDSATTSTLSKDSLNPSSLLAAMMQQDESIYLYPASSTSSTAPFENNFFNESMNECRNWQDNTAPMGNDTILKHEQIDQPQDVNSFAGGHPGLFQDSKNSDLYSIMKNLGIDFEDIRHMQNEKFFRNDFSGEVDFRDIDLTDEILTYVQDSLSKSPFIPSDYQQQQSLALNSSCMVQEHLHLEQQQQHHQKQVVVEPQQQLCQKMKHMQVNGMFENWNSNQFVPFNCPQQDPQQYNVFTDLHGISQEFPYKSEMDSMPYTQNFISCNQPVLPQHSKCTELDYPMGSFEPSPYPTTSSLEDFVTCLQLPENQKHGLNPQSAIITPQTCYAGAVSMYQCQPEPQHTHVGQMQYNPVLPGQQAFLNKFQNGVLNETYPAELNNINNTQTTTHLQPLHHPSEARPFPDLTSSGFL
Retinoic acid receptor alpha (Homo sapiens), sequence (P10276 whole entry, looked up): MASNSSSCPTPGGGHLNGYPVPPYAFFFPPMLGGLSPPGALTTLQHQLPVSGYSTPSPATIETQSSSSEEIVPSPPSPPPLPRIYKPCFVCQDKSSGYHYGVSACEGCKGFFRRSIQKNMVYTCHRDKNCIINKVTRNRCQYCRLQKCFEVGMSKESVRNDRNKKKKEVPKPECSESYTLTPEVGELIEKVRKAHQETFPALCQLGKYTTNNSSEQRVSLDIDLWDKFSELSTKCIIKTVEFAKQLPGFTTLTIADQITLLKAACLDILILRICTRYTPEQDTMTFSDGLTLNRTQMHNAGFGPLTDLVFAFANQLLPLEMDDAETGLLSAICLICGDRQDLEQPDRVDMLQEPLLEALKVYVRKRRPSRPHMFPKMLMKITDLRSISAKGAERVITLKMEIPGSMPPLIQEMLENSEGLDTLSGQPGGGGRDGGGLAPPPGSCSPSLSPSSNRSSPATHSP
Hepatocyte nuclear factor 3-beta (Homo sapiens), sequence (Q9Y261 whole entry, looked up): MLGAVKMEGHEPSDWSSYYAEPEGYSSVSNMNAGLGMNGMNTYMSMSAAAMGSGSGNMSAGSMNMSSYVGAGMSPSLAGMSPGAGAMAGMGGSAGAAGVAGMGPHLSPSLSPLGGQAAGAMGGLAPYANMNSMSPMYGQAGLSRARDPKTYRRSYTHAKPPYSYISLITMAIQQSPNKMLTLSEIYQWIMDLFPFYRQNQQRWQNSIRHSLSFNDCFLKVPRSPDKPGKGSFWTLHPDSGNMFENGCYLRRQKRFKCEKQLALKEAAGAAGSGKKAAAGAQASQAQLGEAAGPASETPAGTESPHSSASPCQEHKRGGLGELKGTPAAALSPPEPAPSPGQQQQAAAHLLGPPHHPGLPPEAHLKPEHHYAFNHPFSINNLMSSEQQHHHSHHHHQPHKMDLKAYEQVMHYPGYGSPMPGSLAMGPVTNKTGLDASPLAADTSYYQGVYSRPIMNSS

c1cc[nH]c1
not listed: [19] | [20]
inactive: all other assays above

CCCCCCCCCCCCOC(=O)c1cc(O)c(O)c(O)c1
active: [1] 6.4 µM | [3] 11.1 µM | [8] 2.92 µM | [18] 11.1 µM
not listed: [4]
inactive: all other assays above

FC(F)(F)N1C(F)(F)C(F)(F)OC(F)(F)C1(F)F
not listed: [3] | [18]
inactive: all other assays above

Cc1ccc(C(=O)c2ccccc2)cc1
active: [11] 27.2 µM
not listed: [3] | [13] | [14] | [20]
inactive: all other assays above

C[N+](C)(CCCNS(=O)(=O)CCC(F)(F)C(F)(F)C(F)(F)C(F)(F)C(F)(F)C(F)(F)F)CC(=O)[O-]
active: [2] 22.4 nM | [11] 0.0122 µM
not listed: [3] | [4] | [14] | [19]
inactive: all other assays above

NCc1cccc(CN)c1
not listed: [4] | [15] | [19] | [20]
inactive: all other assays above

FC(F)(F)C1(F)C(F)(F)C(F)(F)C(F)(F)C(F)(C(F)(F)F)C1(F)F (stereo not given)
not listed: [3] | [4] | [20]
inactive: all other assays above

CCCCCCOC(=O)c1ccc(O)cc1
active: [1] 41.8 µM | [4] 54.9 µM | [8] 51.6 µM | [19] 52.2 µM | [11] 8.86 µM | [20] 54.1 µM | [15] 60.3 µM | [16] 47.5 µM
not listed: [3]
inactive: all other assays above

O=S(=O)(O)c1ccc2cc(O)ccc2c1
not listed: [3] | [11] | [14] | [16] | [19]
inactive: all other assays above

O=C(CC(=O)C(F)(F)C(F)(F)C(F)(F)F)c1cccs1
inactive: [1] inactive [setting not given] | [5] | [7] | [8] | [9] | [19] | [10] | [11] | [12] | [15] | [16] | [17] inactive [setting not given] | [18]
active: [2] 11.4 µM and 50 µM | [3] 35.2 µM and 42 µM | [20] 12.1 µM [setting not given]
